# Source: PubChem
# This is a sample that favours compounds with a hit; in the whole collection about 28% have one here.
# PTK2B oligo ant: Pyk2 (human) oligomerization antagonism. Q14289. Q293 cells, Pyk2 FERM NanoBiT luminescence; hits give low values. z-score (the deposit names both 25 µM and 10 µM). hit rate 0.83% among 99,000;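 active = Z-score of -3 or lower, scaled per plate to the spread of control and sample wells; inactive = z-score above -3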;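 note: negative z-score means lost luminescence so less FERM oligomerization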
# CYP2C9 inhib: human CYP2C9 inhibition. hit rate 20% among 96,000. CYP2C9 Supersomes, luciferin-H conversion, luminescence. inhibition, % at 5 µM;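 active = blocking of liver enzyme CYP2C9 beyond about 50% at 5 µM, limit read from the data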
# CYP2C19 inh: human CYP2C19 inhibition. P33261. CYP2C19 Supersomes, luciferin-H EGE luminescence, 30 min. inhibition, % at 5 µM. hit rate 21% among 96,000. AID 778;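 active = CYP2C19 inhibition above a set limit at 5 µM in the primary screen, cut at about 50% in these data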;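 note: plate controls were negative control wells for no effect and 2.5 mM tranylcypromine positive control for full effect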
# CYP2C9 activ: activators of human CYP2C9 | P11712 | recombinant CYP2C9, luciferin-H conversion, luminescence; hits give high values; factor 1 = untreated enzyme, 0 = blocked | activation factor at 5 µM | hit rate 1.4% among 96,000 | AID 1024;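 active = activation factor of 2 or more for CYP2C9 at a 5 µM dose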;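 note: 0 = sulfaphenazole-blocked wells and 1 = vehicle-only wells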
# CYP2C19 activ: increases human CYP2C19 enzyme activity. P33261. recombinant CYP2C19, luciferin-H EGE luminescence; hits give high values; 0 = fully inhibited enzyme, 1 = untreated enzyme. activation factor at 5 µM. 96,000 tested, under 10 active. AID 1025;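 active = activation factor of at least 2 at 5 µM in the primary screen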;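 note: 0 = wells with 2.5 mM tranylcypromine and 1 = vehicle-only wells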
# An asterisk follows results filed as active; nt = no result given.
SMILES,PTK2B oligo ant,CYP2C9 inhib,CYP2C19 inh,CYP2C9 activ,CYP2C19 activ
O=C(Nc1ccc2c(c1)OCO2)C(c1ccccc1)N1CCC2(CC1)OCCO2 (stereo not drawn),-0.02,78.9*,90.3*,0.2,0.1
COc1ccc(Br)cc1CNCCSc1nnnn1C,0.68,54.6*,100.2*,0.5,0
Nc1nonc1-c1nc2ccccc2n1Cc1ccc(Cl)cc1,-0.2,53.1*,74.7*,0.5,0.3
CCOC(=O)c1oc2ccccc2c1CSc1nnc(-c2ccco2)o1,0.35,68.6*,14.1,0.3,0.9
CCOC(=O)NC1(C(F)(F)F)C(=O)N(Cc2ccccn2)C2=C1C(=O)CC(C)(C)C2 (stereo not drawn),0.12,-10.1,14.4,1.1,0.9
Cc1cc(NS(=O)(=O)c2ccc(Nc3nc(-c4sc(NC(=O)c5ccccc5)nc4C)cs3)cc2)no1,nt,75.0*,-17.5,0.3,1.2
CCOC(=O)c1ccc(Nc2nc(-c3cccnc3)nc3ccccc23)cc1,-3.45*,78.7*,66.2*,0.2,0.3
CCOC(=O)c1sc(NS(=O)(=O)c2ccccc2Cl)nc1C,-0.13,96.4*,51.6*,0,0.5
COc1ccc(CCNC(=O)C2CCCN(S(=O)(=O)c3cnc[nH]3)C2)cc1OC (stereo not drawn),nt,71.0*,73.3*,0.3,0.3
Cc1cc(-c2nsc(=O)o2)c(S(C)(=O)=O)s1,0.33,16.6,9.6,0.8,0.9
Cc1cc(C)c2nc(-c3ccccn3)cc(C(=O)Nc3ccc(S(=O)(=O)Nc4cc(C)on4)cc3)c2c1,-3.03*,20.9,11.1,0.8,0.9
CCN(CC)S(=O)(=O)c1ccc(Cl)c(C(=O)Nc2nnc(C)s2)c1,-0.33,80.5*,-6.6,0.2,1.1
COC(=O)CC/C(O)=C1/C(=N)CC(C)(C)CC1=O,2.62,3.4,0.2,1,1
O=C(NCc1ccco1)C1Cc2ccccc2CN1S(=O)(=O)c1ccccc1F (stereo not drawn),-0.26,nt,nt,nt,nt
Cc1cccc(NC(=O)CSc2nc3ccccc3o2)c1,2.06,-14.6,68.7*,1.1,0.3
O=C(c1ccc(N2CCOCC2)nc1)N1CCCCC1,-0.31,-10.7,11.7,1.1,0.9
COc1ccccc1-c1c(C)nn2c(N3CCCCCC3)cc(C)nc12,nt,8.8,6.3,0.9,0.9
COC(=O)CSc1nc2c(c(-c3ccco3)c1C#N)CCCC2,1.11,-30.1,11.3,1.3,0.9
Cc1cccc(C(=O)N2c3ccccc3C(=O)OC2c2ccc3c(c2)OCO3)c1 (stereo not drawn),-0.65,57.7*,26.7,0.4,0.7
CCn1nnc(NC(=O)C(C)Oc2ccc(Cl)cc2Cl)n1 (stereo not drawn),1.47,9.5,26.5,0.9,0.7
CC(Sc1ccc(Cl)cc1)C(=O)Nc1ccc2c(c1)OCO2 (stereo not drawn),0.5,nt,nt,nt,nt
CN(C)S(=O)(=O)c1cccc(C(=O)NCc2cccs2)c1,0.77,59.5*,51.0*,0.4,0.5
Cc1cc(C)n(C(=O)CCCCCCCCC(=O)n2nc(C)cc2C)n1,0.62,58.4*,70.9*,0.4,0.3
CN1C(=O)c2cccc(NC(=O)CCc3ccccc3)c2C1=O,nt,61.7*,69.8*,0.4,0.3
CCCCCCc1cc2cc(-c3nnc(-c4ccccc4OC)o3)c(=O)oc2cc1O,-3.1*,96.7*,48.3,0,0.5
SMILES,PTK2B oligo ant,CYP2C9 inhib,CYP2C19 inh,CYP2C9 activ,CYP2C19 activ
Cc1ccc2occ(CN3CCN(c4ccccc4)CC3)c(=O)c2c1,0.37,21.3,81.8*,0.8,0.2
CC1CCN(C(=O)CSc2nnc(CNC(=O)COc3ccc(Cl)cc3)o2)CC1,1.79,57.3*,67.2*,0.4,0.3
COc1cccc(-c2cc3nc(-c4ccccc4)cc(N4CCC5(CC4)OCCO5)n3n2)c1,-1,55.4*,34.5,0.4,0.7
CCCc1nc2sc3c(c2c(=O)n1N)CCC3,0.32,-5.7,74.5*,1.1,0.3
O=C(OCCN(C1=NS(=O)(=O)c2ccccc21)c1ccc(Cl)cc1)c1ccco1,1.42,85.0*,86.4*,0.2,0.1
O=C(Nc1nc2c(s1)CCCC2=O)c1cnccn1,0.31,16.9,48.0,0.8,0.5
Cc1nc(CCNC(=O)c2cccs2)cs1,-0.01,nt,nt,nt,nt
CCc1nc(Nc2ccncc2)c2oc3ccccc3c2n1,1.01,0.0,1.7,1,1
CC(C)NC(=O)c1ccccc1NC(=O)CCc1ccccc1,-0.24,nt,nt,nt,nt
C#CCOC(=O)C(NC(=O)c1ccccc1)=C1CCCCC1,0.53,67.9*,38.8,0.3,0.6
COc1ccc(CN2CC(C(=O)NCCCOC(C)C)CC2=O)cc1 (stereo not drawn),-0.05,-6.0,6.0,1.1,0.9
COc1ccc(CSCC(=O)N/N=C/c2ccccc2OCc2ccccc2)cc1,0.74,49.1,30.7,0.5,0.7
COc1ccc(C(=O)/C(=C/c2cccs2)c2nc3ccccc3o2)cc1,-1.71,68.6*,26.0,0.3,0.7
Cc1ccc(N(CC(=O)NC2CCCCCC2)S(=O)(=O)c2c(C)nn(C)c2C)cc1,-0.06,34.8,41.6,0.7,0.6
Cc1cccc(NS(=O)(=O)c2cccc3cccnc23)n1,nt,-151.8,5.0,2.5*,0.9
Cc1ccc(C(C)C)c(OCCN(C)C)c1,0.29,-4.2,14.0,1,0.9
CNC(=O)Cn1nc(-c2ccc(C)c(S(=O)(=O)N(C)C)c2)c2ccccc2c1=O,-0.44,nt,nt,nt,nt
Cc1ccc(NS(=O)(=O)c2cc(C(=O)N3CCOCC3)ccc2C)cc1,-0.81,3.9,-1.8,1,1
O=C1CSC(c2cn(-c3ccccc3)nc2-c2cccs2)N1Cc1ccccc1 (stereo not drawn),nt,1.7,-10.0,1,1.1
CCCC(=O)Nc1ccc2c(c1)nc(CN1CCCCC1)n2C,0.48,6.9,-1.3,0.9,1
Cn1cnnc1SCC(=O)c1ccc2c(c1)OCO2,-0.01,-26.8,-0.2,1.3,1
Cc1cc(C)c(NC(=O)CSc2nc(COc3ccccc3)nc3ccccc23)c(C)c1,-0.48,85.1*,45.8,0.1,0.5
O=C(NCc1cccnc1)c1ccc(COc2ccc3c(c2)CCC3)o1,-1,66.6*,99.1*,0.3,0
Cc1n[nH]c(=O)n1-c1cccc(C(F)(F)F)c1,0.61,1.3,-6.6,1,1.1
COc1ccc(C(C)=O)cc1COC(=O)c1cccc(N(C)C)c1,-0.04,79.4*,71.5*,0.2,0.3
SMILES,PTK2B oligo ant,CYP2C9 inhib,CYP2C19 inh,CYP2C9 activ,CYP2C19 activ
CC(=O)c1cccc(NC(=O)c2ccc(S(=O)(=O)N3CCCCC3)cc2)c1,-0.62,-7.5,-1.4,1.1,1
O=C(CCCOc1ccc(Cl)cc1)N1CCCCC1,-0.73,39.8,97.9*,0.6,0
O=C(OCC(=O)N1CCC(Cc2ccccc2)CC1)c1ccc[nH]c1=O,1.19,14.4,0.8,0.9,1
CCNC(=S)NNC(=O)c1cc(-c2cccc(C)c2)nc2ccccc12,0.27,51.8*,4.3,0.5,1
CN1CCN(CCCNC(=O)CCCOc2cc(=O)n(C)c3ccccc23)CC1,1.07,6.6,3.3,0.9,1
CCCCN(Cc1ccccc1)C(=O)C1CCCN(S(=O)(=O)c2cnc[nH]2)C1 (stereo not drawn),nt,35.8,62.9*,0.6,0.4
Cc1cc(C(F)F)n2nc(C(=O)Nc3ccccc3Br)nc2n1,0.46,-20.8,-16.5,1.2,1.2
